For test [1], the target named is Aldehyde dehydrogenase, mitochondrial (Homo sapiens) (UniProt P05091). Kind of test: qHTS for Inhibitors of the Aldehyde Dehydrogenase Family (ALDH2) Primary screen (AID 2061308).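 Note: plate controls were vehicle for no effect and reference inhibitor for full effect; nearly all actives have a fitted effect of over 55% in size.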
For test [2], the target named is Retinaldehyde dehydrogenase 3 (Homo sapiens) (UniProt P47895). Nature of the test: qHTS for Inhibitors of the Aldehyde Dehydrogenase Family (ALDH1A3) Primary screen (AID 2061315;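 note: plate controls were DMSO vehicle for no effect and reference inhibitor for full effect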). (In general: Quantitative high-throughput screening tests each substance at several concentrations.)
The nature of test [3]: BET inhibitor-based combinations targeting novel dependencies in MECOM-rearranged (r) AML: OCI-AML3 cell line (AID 2202232). Note: potency is the fitted concentration of half-maximal effect; nearly all actives have a fitted effect of over 35% in size. To be noted: Potency: OCI-AML3 viability. The essentials: (§1)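 Viability of cells (500 per well) is scored by luminescent CellTiter-Glo at 48 hr post-dosing. Eleven-point titrations are normalized to DMSO and empty controls and reduced to AUC values.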

A short description of test [4]: BET inhibitor-based combinations targeting novel dependencies in MECOM-rearranged (r) AML: MV-4-11 cell line (AID 2202233). Note: nearly all actives have a fitted effect of over 45% in size. Note: potency is the fitted concentration of half-maximal effect. The essentials:
(§2)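 Using pin-tool transfer, drugs were added in 11 doses to cells (500/well), incubated 48 hr, and assessed with CellTiter-Glo. Z-AUC is a mean-centring transformation applied separately to each screened line.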

Test [5] in a line: BET inhibitor-based combinations targeting novel dependencies in MECOM-rearranged (r) AML: HNT-34 cell line (AID 2202234). Note: nearly all actives have a fitted effect of over 35% in size. Note: potency is the fitted concentration of half-maximal effect. In outline: as §2
Test [6] in a line: BET inhibitor-based combinations targeting novel dependencies in MECOM-rearranged (r) AML: UCSD-AML1 cell line (AID 2202235). Note: nearly all actives have a fitted effect of over 40% in size. Note: potency is the fitted concentration of half-maximal effect. The essentials:
as §2

The nature of test [7]: BET inhibitor-based combinations targeting novel dependencies in MECOM-rearranged (r) AML: AML-191 cell line (AID 2202236; note: nearly all actives have a fitted effect of over 35% in size; note: potency is the fitted concentration of half-maximal effect). The essentials: as §1
Test [8] in a line: BET inhibitor-based combinations targeting novel dependencies in MECOM-rearranged (r) AML: AML-194 cell line (AID 2202237; note: nearly all actives have a fitted effect of over 40% in size; note: potency is the fitted concentration of half-maximal effect). In outline: as §1
Test [9] can be described thus: BET inhibitor-based combinations targeting novel dependencies in MECOM-rearranged (r) AML: SET-2 cell line (AID 2202231).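 For viability: plate controls were DMSO treated cells for no effect and wells without cells for full effect.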 Note: nearly all actives have a fitted effect of over 35% in size. Note: potency is the fitted concentration of half-maximal effect. To be noted: SET-2 AML cells viability, CellTiter-Glo luminescence, 48 h; viability: active compounds read low, concentration not given here. In outline:
as §1
(In general: In ATP-based viability assays light output follows the ATP content of the culture.)

Each structure is given as a SMILES string. Inconclusive results are not listed. A number with no mark means an inactive call. Calls of active or inactive are those of the source. Calls come from the whole dose curve; as a rule, active = well fitted curve in the direction sought with a large enough effect; inconclusive = small, poorly fitted or top-dose-only effect, or another doubt; inactive = no such curve, though single readings can be large; an effect the other way counts as inactive or inconclusive. Peptide text beside a SMILES is read from it. * marks the point of attachment. Hexanoyl = CCCCCC(=O)*

A word on the viability: it is a read-out of living cells in per cent, often relative to untreated cells.

Regarding `CC(C)C(C(=O)N(C)C(C)C(N)=O)N(C)C(=O)C1CCCN1C(=O)/C=C/C=C/C(O)C(C)O` (stereo unspecified), the Potency result in test [1] and in test [2] was “inactive” in each case.
As to `COc1ccc([C@H]2OC[C@H]3O[C@@H](O[C@H]4[C@@H]2NC[C@@H]4O)[C@H](O)[C@H]3O)cc1`, the Potency result in [1] and in test [2] was “inactive” in each case.
Regarding `C=C1CC2[C@]3(C)C(=C(O)C(=O)[C@@]2(C)[C@]2(C(=O)OC)C(=O)C(C)OC(=O)[C@@]12C)C(C)(C)C(=O)CC3O` (stereo partly specified), the Potency result in test [1] and in test [2] was “inactive” in each case.
With `CC(C)c1noc(C2CCN(c3ncnc(Nc4ccc(S(C)(=O)=O)cc4F)c3[N+](=O)[O-])CC2)n1`, the Potency entry in [1] and in [2] was “inactive” in each case.
`Cc1cc(Nc2cc(N3CCN(C)CC3)nc(Sc3ccc(NC(=O)C4CC4)cc3)n2)n[nH]1`: the Potency result in test [1] and in [2] was “inactive” in each case. Besides, the Potency in [3] was 0.662 µM (active); in test [4] it was 0.132 µM (active); in test [5] it was 0.235 µM (active); in test [6], 4.68 µM (active); in [7], 0.662 µM (active); in [8], 0.934 µM (active).
Take `CC1CCC2(C(=O)OC3OC(CO)C(O)C(O)C3O)CCC3(C)C(=CCC4C5(C)CC(O)C(O)C(C)(C(=O)O)C5CCC43C)C2C1(C)O` (stereo unspecified): the Potency entry in test [1] and in test [2] was “inactive” each time.
Regarding `CC(=O)OCC(=O)[C@@]1(O)CC[C@H]2[C@@H]3CCC4=CC(=O)C=C[C@]4(C)[C@H]3[C@@H](O)C[C@@]21C`, the Potency entry in test [1], in test [2], in test [4] and in [6] was “inactive” each time. Further, the viability in test [9] is 114%. Moreover, the Potency in test [7] is 0.833 µM (active); in test [8], 0.372 µM (active).
With `COC(=O)Nc1ccc(-c2nc(N3CCOCC3)c3cnn(C4CCN(Cc5cccnc5)CC4)c3n2)cc1`, the Potency result in test [1] and in [2] was “inactive” each time. In addition, the Potency in [9] is 2.63 µM (active); in test [3], 2.63 µM (active); in test [4], 1.32 µM (active); in test [5], 1.18 µM (active); in test [6], 0.525 µM (active); in test [7] it was 1.86 µM (active).
In the case of `CCCCCC(=O)N1CCC[C@H]1C(=O)N[C@@H](Cc1ccc(O)cc1)C(=O)OC` (Hexanoyl-Pro-Tyr-OMe), the Potency entry in [1] and in [2] was “inactive” throughout.
With `CCOc1cc(C(=O)Nc2ccc(Cl)c(-c3nc4ccccc4[nH]3)c2)cc(OCC)c1OCC`, the Potency result in [1], in [2] and in test [8] was “inactive” in each case. Also, the Potency was 18.6 µM (active) in test [9], 16.6 µM (active) in [4] and 14.8 µM (active) in test [5].
As for `COc1ccccc1[C@H](c1cccc2ccccc12)[C@@](C)(C#N)C(=O)N1CCC(c2cccc(C(F)(F)F)c2)CC1`, the Potency result in test [1], in test [2] and in test [6] was “inactive” each time. Further, the viability in test [9] was 110%. Also, the Potency was 5.25 µM (active) in [4] and 13.2 µM (active) in test [5].
On to `CCc1cc2c(cc1N1CCC(N3CCOCC3)CC1)C(C)(C)c1[nH]c3cc(C#N)ccc3c1C2=O`, for which the Potency result in test [1], in test [2] and in test [6] was “inactive” throughout. In addition, in test [9], the viability is 88.5%.
On to `CC(=O)O[C@@H]1C(O)C[C@@]2(C)C(CC[C@@H](C)C23Cc2c(O)cc4c(c2O3)CNC4=O)C1(C)C` (stereo partly specified), for which the Potency result in test [1] and in [2] was “inactive” each time.
Regarding `Cc1nc(N)ncc1-c1nc(N2CCOCC2)c2sc(C(C)(C)O)cc2n1`, the Potency result in test [1] and in [2] was “inactive” throughout. The Potency is 0.105 µM (active) in [3], 4.17 µM (active) in test [4] and 1.32 µM (active) in [6].
On to `Cc1c(C(=O)Nc2ccc(N3C[C@@H](C)O[C@@H](C)C3)nc2)cccc1-c1ccc(OC(F)(F)F)cc1`, for which the Potency entry in [1], in test [2], in test [5], in [6], in test [7] and in test [8] was “inactive” throughout. Further, in test [9], the viability is 98.5%. Moreover, the Potency in test [4] is 5.25 µM (active).
For the compound `CC(C)(O)c1cc2nc(-c3cnc(N)nc3)nc(N3CCOCC3)c2s1`, the Potency result in [1] and in [2] was “inactive” throughout. Further, the Potency was 1.32 µM (active) in test [3], 1.32 µM (active) in [4], 1.86 µM (active) in test [5] and 0.332 µM (active) in test [6].
As to `NC(=O)c1noc([C@H](CCCC2CCCCC2)CC(=O)NO)n1`, in test [1], the Potency result was “inactive”. Moreover, the Potency in test [9] is 5.9 µM (active); in [4], 18.6 µM (active); in test [5] it was 2.95 µM (active); in test [6], 5.25 µM (active); in test [7], 3.72 µM (active); in test [8], 6.61 µM (active).
For `C=C1C(=O)OC2CC(C)=C(C(C)CCCO[C@@H]3O[C@H](CO)[C@@H](O)[C@H](O)[C@H]3O)C(O)C12` (stereo partly specified), the Potency result in test [1] and in [2] was “inactive” each time.
In the case of `OCc1ccc(-c2ccc(-c3ccc(CO)s3)o2)s1`, in test [1], the Potency entry was “inactive”. Moreover, the values for the Potency in [3], in test [4] and in test [7] were 18.6 µM (active), 13.2 µM (active) and 26.3 µM (active), respectively.
Consider `O=C(NOCC1CC1)c1ccc(F)c(F)c1Nc1ccc(I)cc1Cl`, for which the Potency result in [1] and in test [2] was “inactive” throughout. For the same compound, the Potency in test [9] is 23.5 µM (active); in test [3], 0.296 µM (active); in [5], 8.33 µM (active); in [6], 16.6 µM (active); in test [7], 11.8 µM (active).
Turning to `Cc1ccc(C(=O)Nc2cccc(C(F)(F)F)c2)cc1-c1ccc2nc(NCCN3CCOCC3)ncc2c1`, the Potency entry in [1] and in test [2] was “inactive” throughout. In addition, the Potency was 11.8 µM (active) in [9]; 0.525 µM (active) in test [3]; 2.35 µM (active) in test [4]; 0.0934 µM (active) in [5]; 3.32 µM (active) in test [6]; 2.63 µM (active) in [7]. The Potency in [8] was 3.32 µM (active).

The values are drawn from PubChem BioAssay (NCATS).
